Source: PubChem BioAssay (NCI)
Compounds without any hit were thinned out: in the full panel of roughly 83,000, 20% have a hit.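 Percent growth is the endpoint: 0 to 100 indicates growth inhibition (40 means 60% inhibition), 0 means no net growth, and negative values indicate cell death.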 Calls of active or inactive are those of the source. Rule for the calls: active = growth percent below 10; inactive = the rest.

How the values were obtained:
Assay in all cases: NCI-60 one-dose screen, 48 h (100 = growth as untreated, 0 = no growth, -100 = all killed)
Settings in all cases: 10 µM unless noted
HCT-15 colon = system: HCT-15 colon
HT29 colon = system: HT29 colon
SNB-75 CNS = system: SNB-75 CNS
SNB-19 CNS = system: SNB-19 CNS
U251 CNS = system: U251 CNS
PC-3 prostate = system: PC-3 prostate
SK-MEL-5 melanoma = system: SK-MEL-5 melanoma
UACC-62 melanoma = system: UACC-62 melanoma
LOX IMVI melanoma = system: LOX IMVI melanoma
SK-MEL-28 melanoma = system: SK-MEL-28 melanoma
EKVX NSCLC = system: EKVX NSCLC
SN12C renal = system: SN12C renal
UO-31 renal = system: UO-31 renal
TK-10 renal = system: TK-10 renal
ACHN renal = system: ACHN renal
A498 renal = system: A498 renal
CCRF-CEM leukemia = system: CCRF-CEM leukemia
MOLT-4 leukemia = system: MOLT-4 leukemia
SK-MEL-2 melanoma = system: SK-MEL-2 melanoma
CAKI-1 renal = system: CAKI-1 renal

Measured: growth

C=CCc1cc(Cl)cc2c(OC(C)=O)c(C(C)=O)c(-c3ccccc3)nc12
inactive: HCT-15 colon 108% | HT29 colon 112% | SNB-75 CNS 85.6% | SNB-19 CNS 112% | U251 CNS 105% | PC-3 prostate 96% | SK-MEL-5 melanoma 105% | UACC-62 melanoma 101% | LOX IMVI melanoma 97.3% | SK-MEL-28 melanoma 116% | EKVX NSCLC 75.5% | SN12C renal 99.5% | UO-31 renal 78.2% | TK-10 renal 114% | ACHN renal 102% | A498 renal 110% | CCRF-CEM leukemia 104% | MOLT-4 leukemia 101%

O=C(CC(O)c1ccncc1)c1ccccc1 (stereo not drawn)
inactive: HCT-15 colon 36.4% | HT29 colon 32.7% | SNB-19 CNS 68.2% | U251 CNS 73.4% | SK-MEL-5 melanoma 88.3% | UACC-62 melanoma 89.3% | SK-MEL-28 melanoma 105% | SK-MEL-2 melanoma 57.1% | CAKI-1 renal 86.2% | A498 renal 62.4% | CCRF-CEM leukemia 99.9% | MOLT-4 leukemia 90.9%
active: SNB-75 CNS -5.32% | PC-3 prostate -17.2% | LOX IMVI melanoma -38% | SN12C renal -22.2% | TK-10 renal -30.8%

COc1cc(C2C=C(C)N=C3SC=CN32)cc(OC)c1OC (stereo not drawn)
inactive: HCT-15 colon 106% | HT29 colon 110% | SNB-75 CNS 94.7% | SNB-19 CNS 107% | U251 CNS 103% | PC-3 prostate 94.5% | SK-MEL-5 melanoma 106% | UACC-62 melanoma 107% | LOX IMVI melanoma 97.8% | SK-MEL-28 melanoma 109% | SK-MEL-2 melanoma 115% | SN12C renal 105% | TK-10 renal 107% | ACHN renal 115% | CAKI-1 renal 96.9% | A498 renal 106% | CCRF-CEM leukemia 105% | MOLT-4 leukemia 102%

O=P([O-])(O)OP(=O)([O-])O.[NH-][C@H]1CCCC[C@@H]1[NH-].[OH-].[OH-].[Pt+4]
inactive: HCT-15 colon 102% | HT29 colon 110% | SNB-75 CNS 86.6% | SNB-19 CNS 107% | U251 CNS 91.1% | PC-3 prostate 99.5% | SK-MEL-5 melanoma 106% | UACC-62 melanoma 103% | LOX IMVI melanoma 102% | SK-MEL-28 melanoma 118% | EKVX NSCLC 100% | SN12C renal 105% | UO-31 renal 96.6% | TK-10 renal 102% | ACHN renal 86.3% | CAKI-1 renal 94.8% | A498 renal 81.7% | CCRF-CEM leukemia 98.4% | MOLT-4 leukemia 87.8%

COc1ccc(-c2nc(-c3ccccc3)c(-c3ccccc3)n2C2CC2)cc1OC1CCCCC1
inactive: HCT-15 colon 41.7% | HT29 colon 49.2% | SNB-75 CNS 56.3% | SNB-19 CNS 83.7% | U251 CNS 43.9% | PC-3 prostate 43.4% | SK-MEL-5 melanoma 36% | UACC-62 melanoma 60.8% | LOX IMVI melanoma 45.6% | SK-MEL-28 melanoma 77.7% | SK-MEL-2 melanoma 87.3% | SN12C renal 73.3% | TK-10 renal 92.3% | CAKI-1 renal 58.4% | A498 renal 63.7% | CCRF-CEM leukemia 30.5% | MOLT-4 leukemia 32.7%

O=C(CN1CCN(c2cc3c(cc2F)c(=O)c(C(=O)O)cn3C2CC2)CC1)Nc1ccc(C(=O)/C=C/c2ccc(Cl)cc2)cc1
inactive: HCT-15 colon 111% | HT29 colon 106% | SNB-75 CNS 84.8% | SNB-19 CNS 92.9% | U251 CNS 99% | PC-3 prostate 91.7% | SK-MEL-5 melanoma 96.8% | UACC-62 melanoma 93.1% | LOX IMVI melanoma 78.9% | SK-MEL-28 melanoma 96.5% | SK-MEL-2 melanoma 113% | SN12C renal 94.2% | TK-10 renal 111% | ACHN renal 107% | CAKI-1 renal 102% | A498 renal 102% | CCRF-CEM leukemia 99.5% | MOLT-4 leukemia 110%

CCCCCCc1nc2c(c(C)nn2-c2ccccc2)c2c1CCCCC2
inactive: HCT-15 colon 108% | HT29 colon 100% | SNB-75 CNS 105% | SNB-19 CNS 99.9% | U251 CNS 102% | PC-3 prostate 94.1% | SK-MEL-5 melanoma 94.3% | UACC-62 melanoma 101% | LOX IMVI melanoma 98.2% | SK-MEL-28 melanoma 107% | SN12C renal 104% | UO-31 renal 91.5% | TK-10 renal 126% | ACHN renal 107% | CAKI-1 renal 94.8% | A498 renal 104% | CCRF-CEM leukemia 101% | MOLT-4 leukemia 106%

COc1ccc(NC(=O)/N=c2\oc3c(OC)cccc3cc2-c2cc3ccccc3[nH]2)cc1
inactive: HCT-15 colon 73.3% | HT29 colon 57.7% | SNB-19 CNS 36.2% | U251 CNS 34.1% | PC-3 prostate 39.3% | SK-MEL-5 melanoma 60.6% | UACC-62 melanoma 65.6% | LOX IMVI melanoma 73.1% | SK-MEL-28 melanoma 81.9% | EKVX NSCLC 72.3% | SN12C renal 78.1% | UO-31 renal 90.4% | TK-10 renal 42% | ACHN renal 34.9% | CAKI-1 renal 49% | A498 renal 75% | MOLT-4 leukemia 112%
active: SNB-75 CNS -8.95%

c1ccc2c(c1)Oc1ccccc1C2C1c2ccccc2Oc2ccccc21
inactive: HCT-15 colon 93.3% | HT29 colon 82.8% | SNB-75 CNS 86.2% | SNB-19 CNS 97.1% | U251 CNS 99.3% | PC-3 prostate 85.7% | SK-MEL-5 melanoma 100% | UACC-62 melanoma 86.7% | LOX IMVI melanoma 86.5% | SK-MEL-28 melanoma 110% | EKVX NSCLC 84.9% | SN12C renal 101% | UO-31 renal 73.5% | TK-10 renal 93.4% | ACHN renal 87.7% | CAKI-1 renal 74.5% | A498 renal 91.8% | CCRF-CEM leukemia 98.3% | MOLT-4 leukemia 79.5%

N#Cc1ncc(-c2ccc(F)c(F)c2F)c(NC2CCCCCC2)n1
inactive: HCT-15 colon 76.1% | HT29 colon 95.6% | SNB-75 CNS 72.2% | SNB-19 CNS 78.6% | U251 CNS 59.1% | PC-3 prostate 75.7% | SK-MEL-5 melanoma 89.9% | UACC-62 melanoma 71.2% | LOX IMVI melanoma 84.6% | SK-MEL-28 melanoma 94% | SK-MEL-2 melanoma 95.8% | SN12C renal 78.2% | TK-10 renal 91.5% | ACHN renal 84.7% | CAKI-1 renal 79% | A498 renal 124% | CCRF-CEM leukemia 33.4% | MOLT-4 leukemia 68.1%

CCN1C(=S)N(CC)C2Nn3c(s/c(=C4\C(=O)N(C)c5ccccc54)c3=O)=NC21 (stereo not drawn)
inactive: HCT-15 colon 35.5% | HT29 colon 14.9% | SNB-19 CNS 70.6% | U251 CNS 51.4% | PC-3 prostate 38.6% | SK-MEL-5 melanoma 19.6% | UACC-62 melanoma 48.4% | LOX IMVI melanoma 49.2% | SK-MEL-28 melanoma 59.6% | EKVX NSCLC 54.6% | SN12C renal 51.3% | UO-31 renal 37.2% | TK-10 renal 96.9% | ACHN renal 52.5% | CAKI-1 renal 30.8% | MOLT-4 leukemia 61.8%
active: SNB-75 CNS -1.67% | A498 renal -8.5%

COc1ccc(Cn2c(SC)nc(=O)n(Cc3ccc(Cl)cc3)c2=O)cc1
inactive: HCT-15 colon 98.5% | HT29 colon 121% | SNB-75 CNS 80.7% | SNB-19 CNS 97% | U251 CNS 93.2% | PC-3 prostate 90.1% | SK-MEL-5 melanoma 107% | UACC-62 melanoma 87.7% | LOX IMVI melanoma 87.5% | SK-MEL-28 melanoma 102% | SK-MEL-2 melanoma 102% | SN12C renal 93.5% | ACHN renal 96.3% | CAKI-1 renal 70.5% | A498 renal 88.9% | CCRF-CEM leukemia 97.7% | MOLT-4 leukemia 95%

Cc1ccc2nc(SCn3nnc4ccccc4c3=O)[nH]c2c1
inactive: HCT-15 colon 125% | HT29 colon 102% | SNB-75 CNS 88% | SNB-19 CNS 108% | U251 CNS 103% | PC-3 prostate 103% | SK-MEL-5 melanoma 101% | UACC-62 melanoma 98.4% | LOX IMVI melanoma 100% | SK-MEL-28 melanoma 121% | EKVX NSCLC 97.1% | SN12C renal 108% | UO-31 renal 73.8% | TK-10 renal 196% | ACHN renal 105% | CAKI-1 renal 93.5% | A498 renal 108% | CCRF-CEM leukemia 102% | MOLT-4 leukemia 71.2%

COc1ccc(S(=O)(=O)Nc2cc(/C=C\c3cc(OC)c(OC)c(OC)c3)cc(OC)c2OC)cc1OC
inactive: HCT-15 colon 24.1% | HT29 colon 13.6% | SNB-19 CNS 40% | U251 CNS 23.1% | PC-3 prostate 34.3% | SK-MEL-5 melanoma 23.7% | UACC-62 melanoma 37.3% | LOX IMVI melanoma 48.2% | SK-MEL-28 melanoma 52.5% | SK-MEL-2 melanoma 36.6% | SN12C renal 45% | TK-10 renal 73.4% | ACHN renal 45.1% | CAKI-1 renal 24.4% | MOLT-4 leukemia 17.1%
active: SNB-75 CNS -4.59% | CCRF-CEM leukemia 9.18%

CC(C)C(C(=O)CCN(C)C)c1ccc(Cl)cc1 (stereo not drawn)
inactive: HCT-15 colon 92.6% | HT29 colon 106% | SNB-75 CNS 87.8% | SNB-19 CNS 95.1% | U251 CNS 83.7% | PC-3 prostate 86.9% | SK-MEL-5 melanoma 102% | UACC-62 melanoma 89.7% | LOX IMVI melanoma 98.5% | SK-MEL-28 melanoma 107% | EKVX NSCLC 103% | SN12C renal 95.4% | UO-31 renal 93.3% | TK-10 renal 101% | ACHN renal 101% | CAKI-1 renal 102% | CCRF-CEM leukemia 90.6% | MOLT-4 leukemia 76.5%

O=C1CCCCN1CCCCC#Cc1ccccc1C#Cc1ccc([N+](=O)[O-])cc1
active: SK-MEL-5 melanoma 3.34% | LOX IMVI melanoma 6.11% | UO-31 renal 7.05%
inactive: HCT-15 colon 17.4% | HT29 colon 28.4% | SNB-75 CNS 66.1% | SNB-19 CNS 70.2% | U251 CNS 28% | PC-3 prostate 31.9% | UACC-62 melanoma 25.8% | SK-MEL-28 melanoma 46.1% | EKVX NSCLC 74.8% | SN12C renal 67.4% | TK-10 renal 80.6% | ACHN renal 34% | CAKI-1 renal 58.4% | A498 renal 59.7% | CCRF-CEM leukemia 21.4% | MOLT-4 leukemia 18.7%
